About 18,000 (4.4%) of roughly 410,000 compounds were called active. Roughly 7% stayed inconclusive and do not appear here. Cut-off read from the data, not from the text of the source: active = activity change below about -60%; inconclusive = no clear call, values can overlap the other calls; inactive = above about -39%. The entries come from a sample that favours actives as a whole.
assay: qHTS Assay for inhibitors of the human cytomegalovirus (HCMV); details: HFF cells, HCMV-luciferase reporter, 72 h; at 57.5 µM; stronger effect = lower value
Method in brief: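 Two compound doses tested in HFFs infected with HCMV-luciferase, MOI 1 PFU/cell, 72 h at 37C. Lysate luminescence read with OneGlo; data normalized against buffer-only and 10uM Salinomycin inhibitor controls.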
% is set by controls: 0 for no effect and ±100 for the full control effect.

| Structure (SMILES) | activity change, negative = inhibition |
| --- | --- |
| O=C(CSc1ccc(/C=N/NC(=O)c2cccc(F)c2)o1)Nc1ccccc1 | -21.6% (inactive) |
| CCC(C)NCC(=O)Nc1ccc([N+](=O)[O-])cc1C(=O)Nc1ccccc1F (configuration not stated) | 20.4% (inactive) |
| O=C(COC(=O)Cc1c[nH]c2ccccc12)NCCc1ccccc1 | 10.5% (inactive) |
| Cn1nc(-c2ccccc2)c(-c2ccccc2)c(C(=O)Nc2ccc(S(N)(=O)=O)cc2)c1=O | 6.63% (inactive) |
| Cc1nc2nc(NCc3cccc(Br)c3)[nH]n2c(=O)c1Cc1ccccc1 | -3.03% (inactive) |
| CC(=O)c1c(C)oc2ccc(NS(=O)(=O)c3ccccc3)cc12 | -24.7% (inactive) |
| CCOc1cccc(NC(=O)CSc2ncc(-c3ccc(Cl)cc3)[nH]2)c1 | -2.16% (inactive) |
| CCN(CC)S(=O)(=O)c1ccc2c(c1)c(=O)c(C(=O)N1CCN(c3cccc(Cl)c3)CC1)cn2C | 11.7% (inactive) |
| COc1cc(C(=O)Nn2c(CC(C)C)nc3ccccc3c2=O)cc(OC)c1OC | 36.7% (inactive) |
| O=C(C1CCC1)N1C[C@H]2[C@@H](c3ccccc31)[C@@H](CO)N2C(=O)c1ccccc1F | 27.8% (inactive) |
| CC(NCC(=O)Nc1ccccc1C(=O)NC1CC1)c1ccccc1Cl (configuration not stated) | -103% (active) |
| O=C(O)c1cc2c(cc1NC(=O)c1c(F)cccc1Cl)OCCCO2 | -29.4% (inactive) |
| CCCCNc1c(-c2cccc(Sc3ccc(OC)cc3)c2)nc2ccccn12 | -28.4% (inactive) |
| CC(=O)c1nn(-c2ccc(OC(F)(F)F)cc2)nc1Nc1ccccc1 | -19.8% (inactive) |
| O=C(CCn1c(=O)c2sccc2n(Cc2ccc(F)cc2)c1=O)NCc1ccc2c(c1)OCO2 | 14.2% (inactive) |
| CCOC(=O)C1=C(c2ccccc2)O/C(=C(/C(=O)OC)C(F)(F)F)S1 | 34.3% (inactive) |
| Nn1c(SCC(=O)NC2CCCc3ccccc32)nnc1C1CC1 (configuration not stated) | 40.9% (inactive) |
| CC1CC(C)CN(CC(=O)Nc2ccc(S(N)(=O)=O)cc2)C1 (configuration not stated) | -88.1% (active) |
| Cc1ccc(CCNC(=O)Cn2c(-c3cccs3)cc3cc(F)ccc32)cc1 | -16.7% (inactive) |
| Cc1cc(C(=O)COc2ccccc2Cl)c(C)n1C1CC1 | -67.2% (active) |
| CCN1CCc2nc(NC(=O)c3cc(F)c(F)cc3Cl)sc2C1 | -0.35% (inactive) |
| O=S(=O)(c1ccc(Br)cc1)c1nc(-c2ccccc2)oc1NCc1cccnc1 | -3.8% (inactive) |

| Structure (SMILES) | activity change, negative = inhibition |
| --- | --- |
| COc1cccc(CNC(=O)[C@@H]2CCCN2C(=O)[C@@H]2CCCN2C(=O)c2ccccc2)c1 | -2.63% (inactive) |
| COc1cc(OC)c(C2C=C(C(=O)O)Nc3ncnn32)cc1OC (configuration not stated) | 6.4% (inactive) |
| COc1ccc(CCNc2ncnc3c2nnn3Cc2ccccc2)cc1 | -95.1% (active) |
| O=C(NC1(C(F)(F)F)N=C(c2ccccc2)N(C2CCCCC2)C1=O)c1ccccc1F (configuration not stated) | -18.3% (inactive) |
| CC(C)(C)NC(=O)CSc1nc(-c2ccc(F)cc2)cc(C(F)(F)F)n1 | -8.55% (inactive) |
| CCOc1ccc(CN2CCN(Cc3ccon3)CC2CCO)cc1 (configuration not stated) | 3.47% (inactive) |
| CC1Cc2cc(S(=O)(=O)CCC(=O)NCc3ccc(Cl)cc3)ccc2N1C(=O)C1CC1 (configuration not stated) | 4.59% (inactive) |
| O=C(Nc1ccc(F)cc1F)c1cnn(-c2ccc(F)cc2)c1-n1cccc1 | -4.17% (inactive) |
| Cc1cccc(Cc2c(C)nc3nc(SCc4ccccc4Cl)nn3c2C)c1 | 4.98% (inactive) |
| CN1CCN(Cc2c(O)ccc3c2oc(=O)c2ccccc23)CC1 | -78.7% (active) |
| Cc1cccc(Cn2c(CN3CCC(C(=O)NCc4ccccc4Cl)CC3)cc3ccccc32)c1 | -4.28% (inactive) |
| Cc1ccc(C(=O)COC(=O)C(Cc2c[nH]c3ccccc23)NC(=O)c2ccc(Br)cc2)cc1 (configuration not stated) | 0% (inactive) |
| CCOc1ccccc1N1CCN(C(=O)c2ccc3[nH]c(C)c(C)c3c2)CC1 | -4.04% (inactive) |
| O=C(N/C(=C\c1ccc([N+](=O)[O-])cc1)C(=O)N1CCCCC1)c1ccco1 | -3.57% (inactive) |
| CC1=C(C(=O)Nc2ccccc2Cl)C(c2cccs2)n2ncnc2N1 (configuration not stated) | -15.8% (inactive) |
| CCCCCCCCCCCCC(NC(C)=O)(C(=O)OCC)C(=O)OCC | 12.4% (inactive) |
| Cc1[nH]c2ccccc2c1C(=O)C(=O)NCc1nnnn1-c1cccc(F)c1 | -19% (inactive) |
| CC1=C(C(=O)OC(C)(C)C)C(c2ccc(Br)cc2)NC(=O)N1CCCC(=O)O (configuration not stated) | -18.5% (inactive) |
| Cn1c2ccccc2c2cc(/C=C(\NC(=O)c3ccccc3)C(=O)NCC(=O)O)ccc21 | -0.653% (inactive) |
| COCCNC(=O)CSc1nc(-c2ccccc2)[nH]c1-c1ccc(C)cc1 | -25.2% (inactive) |
| CCn1cc(C(=O)NCc2ccccc2)c(=O)c2cc(S(=O)(=O)N3CCCCC3)ccc21 | 1.38% (inactive) |
| COc1ccc(C(=O)/C=C/c2ccc(-c3ccccc3)cc2)cc1CSCC(=O)O | -1.55% (inactive) |

| Structure (SMILES) | activity change, negative = inhibition |
| --- | --- |
| COc1ccc(CN(Cc2ccco2)S(=O)(=O)c2ccc(S(=O)(=O)N3CCCC3)cc2)cc1 | -62% (active) |
| COc1ccc(CNC(=O)c2cc3c(s2)-c2ccccc2OC3)cc1 | -13.2% (inactive) |
| Brc1ccc2c(c1)NC(c1cccnc1)=NC(c1ccccc1)=N2 | 21.9% (inactive) |
| CC(=O)c1ccc(S(=O)(=O)N2CCN(C(=O)/C=C/c3ccc4ccccc4n3)CC2)cc1 | -94.7% (active) |
| O=C(NCC12CC3CC(CC(C3)C1)C2)c1cc2nc(-c3ccccc3)cc(C(F)(F)F)n2n1 | -2.2% (inactive) |
| Cc1ccc(CC(=O)Nc2cccc(C#N)c2)cc1 | 6.08% (inactive) |
| CSc1ccccc1NC(=O)CN(C)CC(=O)Nc1cccc(Br)c1 | -99.6% (active) |
| CCOC(=O)CC1(NC(=O)c2cc(COc3cncc(Cl)c3)on2)CCCCC1 | -73.4% (active) |
| Cc1ccccc1OS(=O)(=O)c1cccc([N+](=O)[O-])c1 | -19.5% (inactive) |
| Cc1nc2c(c(C)nn2-c2ccccc2)c(C)c1CCC(=O)NCCc1ccc(Cl)cc1 | -1.35% (inactive) |
| Cc1ccc(/C=C/C(=O)Nc2ccc([N+](=O)[O-])c(NC(=O)/C=C/c3ccc(C)o3)c2)o1 | -77% (active) |
| CC/C(C)=N/Nc1nc2sc3c(c2c(=O)[nH]1)CC(C)(C)OC3 | -10.6% (inactive) |
| Cc1cccc(OCCCC(=O)Nc2sc3c(c2C(N)=O)CCC(C)C3)c1 (configuration not stated) | -6.01% (inactive) |
| CCNC(=O)COC(=O)CCNC(=O)c1cccc(C)c1 | -28.9% (inactive) |
| COc1ccc(CCNC(=O)Cn2c(=O)cc(C(F)(F)F)c3c(C)nn(C)c32)c(OC)c1 | 21.9% (inactive) |
| CCCCOc1ccc(CSC(=N)N)cc1[N+](=O)[O-] | -63.8% (active) |
| c1ccc2sc(SNC3CCCCC3)nc2c1 | 15% (inactive) |
| Cc1ccc(S(=O)(=O)N(C)CC(=O)N2CCc3ccccc32)cc1 | -22.7% (inactive) |
| CC(=NNC(=S)N1CCCCCC1)c1ccccn1 | -98.7% (active) |
| C=CCOc1c(CNn2cn[nH]c2=S)cccc1OC | -4.48% (inactive) |
| CCOc1ccc(-n2nc3ccc(NC(=O)c4ccc(OC)c(Cl)c4)cc3n2)cc1 | 1.85% (inactive) |
| Cc1cc(C)cc(NC(=O)c2cnc3sc(N4CCCC4)nn3c2=O)c1 | -28.7% (inactive) |

| Structure (SMILES) | activity change, negative = inhibition |
| --- | --- |
| COCCNC(=S)N/N=C/c1c(C)[nH]c2ccccc12 | -68.5% (active) |
| CCOc1ccc(NC(=O)Cn2cc(C(=O)c3ccc(C)cc3)c(=O)c3cc4c(cc32)OCCO4)cc1 | 11.7% (inactive) |
| CC(=O)Nc1ccc2nc(SCCOc3cc(C)cc(C)c3)sc2c1 | -35% (inactive) |
| COc1ccc(Br)cc1C1CC(=O)Nc2c1c(C)nn2-c1nc(C)cc(C)n1 (configuration not stated) | -4.09% (inactive) |
| COc1ccc(C(C[N+](=O)[O-])n2nc(C)cc2C)cc1 (configuration not stated) | -11% (inactive) |
| Cc1ccc(-n2c(C)nnc2SCC(=O)NC2CC2)cc1 | 17.2% (inactive) |
| O=C(NCc1ccco1)/C(=C/c1cccc([N+](=O)[O-])c1)NC(=O)c1ccco1 | 20.5% (inactive) |
| O=C(COC(=O)c1ccccc1C(=O)N1CCN(c2ccccc2)CC1)NCc1ccccc1 | -62.6% (active) |
| CCC(C)NC(=O)Cn1c(=O)n(-c2ccc(Cl)cc2)c(=O)c2c3c(sc21)CCCC3 (configuration not stated) | 12.8% (inactive) |
| CC(Sc1nnc(C2CC2)n1C1CC1)C(=O)Nc1ccc(C(N)=O)cc1 (configuration not stated) | 36.3% (inactive) |
| CCc1ccccc1NC(=O)c1ccc(F)c(S(=O)(=O)NC2CCCCCC2)c1 | 27% (inactive) |
| CCOC(=O)C1=NN(c2ccc(Cl)cc2)/C(=C/C2=NCCc3cc(OC)c(OC)cc32)S1 | 27.1% (inactive) |
| O=C1OCCC1=COCCCCOC=C1CCOC1=O | 19% (inactive) |
| CC1CC(C)CN(S(=O)(=O)c2cccc(C(=O)N3C(=O)c4cccc(N)c4C3=O)c2)C1 (configuration not stated) | 4.25% (inactive) |
| Cc1ccc(S(=O)(=O)NC(C(=O)N2CCOCCOCCOCCOCC2)c2ccccc2)cc1 (configuration not stated) | -14.3% (inactive) |
| CCCN(CCC)S(=O)(=O)c1ccc(C(=O)Nc2sc3c(c2C(=O)OC)CCN(CC)C3)cc1 | -35.8% (inactive) |
| CCn1ccnc1CN(C)C(=O)c1cc(COc2ccc(Cl)cc2OC)on1 | 1.37% (inactive) |
| Cc1ccc(C)c(Nc2nnc(-c3ccc(C)c(S(=O)(=O)N4CCCCC4)c3)c3ccccc23)c1 | -66.1% (active) |
| COc1ccccc1N1CCN(CC(=O)Nc2ccnn2C2CCCC2)CC1 | -12% (inactive) |
| Cc1ccc(Cn2c(C)c3cnn(CC(=O)NCc4ccccc4)c(=O)c3c2C)cc1 | -4.95% (inactive) |
| CC(=O)c1cc(C#N)c(N2CCCCC2)nc1C | -92.4% (active) |

Source: PubChem BioAssay AID1259415 (National Center for Advancing Translational Sciences (NCATS), 2018)
